For experiment [1], the target named is ATP-dependent 6-phosphofructokinase (Trypanosoma brucei brucei) (UniProt O15648). Nature of the experiment: qHTS Assay to Find Inhibitors of T. brucei phosphofructokinase: hit validation (AID 492961).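 Further: luminescence reports ADP formed as PFK phosphorylates fructose-6-phosphate with ATP; on the % scale 0 is the no-effect control and ±100 the full control effect.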 In a few lines: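 ADP-Glo luminescence read-out of ADP formed by 1.25 nM PFK from 0.1 mM ATP and 0.5 mM F6P (TEA pH 8.0, 45 min, RT). Compounds titrated; activity normalized to no-enzyme and full-enzyme controls.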
Sequence of ATP-dependent 6-phosphofructokinase (Trypanosoma brucei brucei) (O15648 whole entry, looked up): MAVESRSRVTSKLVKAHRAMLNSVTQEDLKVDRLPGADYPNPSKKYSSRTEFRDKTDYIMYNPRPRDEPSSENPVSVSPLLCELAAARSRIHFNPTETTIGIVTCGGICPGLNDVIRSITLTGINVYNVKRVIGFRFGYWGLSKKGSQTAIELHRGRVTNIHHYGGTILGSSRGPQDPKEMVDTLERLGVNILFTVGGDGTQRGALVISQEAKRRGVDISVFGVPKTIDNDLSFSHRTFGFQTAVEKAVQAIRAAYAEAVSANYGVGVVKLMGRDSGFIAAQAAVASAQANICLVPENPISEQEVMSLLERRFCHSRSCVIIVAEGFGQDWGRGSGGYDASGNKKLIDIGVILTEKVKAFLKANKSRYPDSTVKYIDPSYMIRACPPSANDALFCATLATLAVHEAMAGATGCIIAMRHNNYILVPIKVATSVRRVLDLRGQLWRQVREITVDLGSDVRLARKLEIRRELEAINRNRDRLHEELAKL

Experiment [2] can be described thus: qHTS profiling for inhibitors of Plasmodium falciparum proliferation (AID 504749). Further: potency means the concentration at half of the fitted maximal effect.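 On activity, negative = inhibition: 0% = DMSO vehicle and full inhibition = artemisinin control.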 On all read-outs here: nearly all actives have a fitted effect of over 60% in size. The settings on record: P. falciparum in erythrocytes, SYBR Green DNA, 72 h; for activity, negative = inhibition: at 28.7 µM (top of the series). Put shortly:
(§1)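 Three-day growth assay of blood-stage parasites in erythrocytes (0.3% parasitemia, 2.5% hematocrit) at 37 C, 5% CO2, quantified by SYBR Green DNA staining after overnight detergent lysis.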

For a further experiment, the system named is 3D7. The experiment is described as above. The settings on record: P. falciparum in erythrocytes, SYBR Green DNA, 72 h; series mostly up to 28.7 µM. In a few lines: as §1
The next experiment relates to AA1029. Described as above. Conditions: P. falciparum in erythrocytes, SYBR Green DNA, 72 h; series mostly up to 28.7 µM. Put shortly:
as §1

For another experiment, the system named is AS120. The experiment is described as above. Conditions: P. falciparum in erythrocytes, SYBR Green DNA, 72 h; series mostly up to 28.7 µM. In a few lines:
as §1

A further experiment relates to ATS189. Described as above. Conditions: P. falciparum in erythrocytes, SYBR Green DNA, 72 h; series mostly up to 28.7 µM. Put shortly:
as §1

In the next experiment the test system is C2A. The description is as above. Conditions: P. falciparum in erythrocytes, SYBR Green DNA, 72 h; series mostly up to 28.7 µM. Put shortly:
as §1

The next experiment has as its system CP185. The description is as above. Conditions: P. falciparum in erythrocytes, SYBR Green DNA, 72 h; series mostly up to 28.7 µM. Put shortly:
as §1

The subject of the next experiment is CP191. The experiment is described as above. Conditions: P. falciparum in erythrocytes, SYBR Green DNA, 72 h; series mostly up to 28.7 µM. In a few lines: as §1
The subject of the next experiment is CP192. The description is as above. Conditions: P. falciparum in erythrocytes, SYBR Green DNA, 72 h; series mostly up to 28.7 µM. Put shortly:
as §1

The next experiment has as its system CP194. Described as above. The settings on record: P. falciparum in erythrocytes, SYBR Green DNA, 72 h; series mostly up to 28.7 µM. In a few lines:
as §1

The subject of the next experiment is CP211. Described as above. Conditions: P. falciparum in erythrocytes, SYBR Green DNA, 72 h; series mostly up to 28.7 µM. Put shortly: as §1
In the next experiment the test system is CP217. Described as above. The settings on record: P. falciparum in erythrocytes, SYBR Green DNA, 72 h; series mostly up to 28.7 µM. Put shortly:
as §1

The next experiment has as its system CP237. The description is as above. The settings on record: P. falciparum in erythrocytes, SYBR Green DNA, 72 h; series mostly up to 28.7 µM. Put shortly: as §1
A further experiment deals with CP238. The description is as above. The settings on record: P. falciparum in erythrocytes, SYBR Green DNA, 72 h; series mostly up to 28.7 µM. Put shortly: as §1
For the next experiment, the system named is CP247. The experiment is described as above. The settings on record: P. falciparum in erythrocytes, SYBR Green DNA, 72 h; series mostly up to 28.7 µM. Put shortly:
as §1

A further experiment deals with CP252. The description is as above. The settings on record: P. falciparum in erythrocytes, SYBR Green DNA, 72 h; series mostly up to 28.7 µM. In a few lines:
as §1

Another experiment has as its system CP286. The description is as above. The settings on record: P. falciparum in erythrocytes, SYBR Green DNA, 72 h; series mostly up to 28.7 µM. In a few lines:
as §1

The next experiment concerns Dd2. The description is as above. The settings on record: P. falciparum in erythrocytes, SYBR Green DNA, 72 h; series mostly up to 28.7 µM. In a few lines:
as §1

The next experiment concerns P94_40. The experiment is described as above. The settings on record: P. falciparum in erythrocytes, SYBR Green DNA, 72 h; series mostly up to 28.7 µM. Put shortly:
as §1

Records with an inconclusive call do not appear. Values without a mark were called inactive. Calls of active or inactive are those of the source. The call rests on the fitted dose curve; in most records, active means well fitted curve in the direction sought with a large enough effect; inconclusive means small, poorly fitted or top-dose-only effect, or another doubt; inactive means no such curve, though single readings can be large; an effect the other way counts as inactive or inconclusive.

On to `CC(O)C1CCC2C3CCC4CC(O)CCC4(C)C3CCC12C` (stereo not given), for which the Potency result (in [1]; in the experiment on 3D7; in the experiment with AA1029; in the experiment on AS120; in the experiment on ATS189; in the experiment with C2A) was “inactive” throughout. The Potency result in the experiment on CP185, with CP191, in the experiment with CP192, in the experiment with CP194, with CP211 and with CP217 was “inactive” throughout. Also, the Potency result with CP237, in the experiment on CP238, with CP247, in the experiment with CP252, in the experiment on CP286 and in the experiment with Dd2 was “inactive” in each case. The Potency entry in the experiment on P94_40 is “inactive”. Also, the figures for the activity, negative = inhibition in experiment [2] (parasite line A) and in experiment [2] (parasite line B) were 11.7% and 5.42%, respectively.

`Cc1ccccc1N1C(=O)c2cc(N)ccc2N/C1=C\F`: the Potency entry (in experiment [1]; with 3D7; in the experiment on AA1029; in the experiment with AS120; in the experiment with ATS189; in the experiment with C2A) was “inactive” each time. The Potency entry in the experiment with CP185, with CP191, with CP192, in the experiment on CP194, with CP211 and in the experiment on CP217 was “inactive” throughout. For the same molecule, the Potency result with CP237, in the experiment on CP238, with CP247, in the experiment with CP252, in the experiment on CP286 and in the experiment with Dd2 was “inactive” in each case. Further, the Potency result with P94_40 was “inactive”. The activity, negative = inhibition in experiment [2] (parasite line A) was -6.61%; in [2] (parasite line B), -18.2%.

`C[n+]1c2cc(N)ccc2cc2ccc(N)cc21`: the Potency entry in [1] was “inactive”. Further, the Potency in experiment [2] (parasite line A) is 398 nM (active); in experiment [2] (parasite line B), 1000 nM (active); in the experiment with 3D7, 398 nM (active); in the experiment with AA1029, 708 nM (active); in the experiment with AS120 it was 1000 nM (active); with ATS189, 1120 nM (active). Besides, the Potency in the experiment with C2A was 1000 nM (active); in the experiment with CP185, 631 nM (active); in the experiment on CP191, 282 nM (active); in the experiment with CP192, 1200 nM (active); in the experiment with CP194, 1200 nM (active); in the experiment on CP211, 953 nM (active). Also, the Potency in the experiment with CP217 was 891 nM (active); in the experiment with CP237 it was 282 nM (active); with CP238, 708 nM (active); in the experiment with CP247 it was 1120 nM (active); in the experiment with CP252, 794 nM (active); in the experiment on CP286, 178 nM (active). The Potency was 355 nM (active) in the experiment with Dd2 and 631 nM (active) in the experiment on P94_40.

Consider `CCCCC(=O)OCC(=O)[C@]1(O)Cc2c(O)c3c(c(O)c2[C@H](OC2CC(NC(=O)C(F)(F)F)C(O)C(C)O2)C1)C(=O)c1c(OC)cccc1C3=O` (stereo not given in full), for which the Potency entry in experiment [1] was “inactive”. Also, the Potency was 2240 nM (active) in experiment [2] (parasite line A); 2510 nM (active) in [2] (parasite line B); 1580 nM (active) in the experiment on 3D7; 2000 nM (active) in the experiment with AA1029; 2000 nM (active) with AS120; 3160 nM (active) in the experiment on ATS189. Also, the Potency in the experiment on C2A was 2000 nM (active); in the experiment with CP185, 2240 nM (active); in the experiment on CP191 it was 2510 nM (active); with CP192, 2390 nM (active); in the experiment with CP194, 3010 nM (active); in the experiment on CP211 it was 1690 nM (active). Also, the Potency with CP217 was 3160 nM (active); in the experiment on CP237, 1580 nM (active); in the experiment with CP238, 2510 nM (active); in the experiment on CP247, 3160 nM (active); with CP252, 2510 nM (active); with CP286, 1580 nM (active). The Potency was 2240 nM (active) in the experiment with Dd2 and 2000 nM (active) with P94_40.

In the case of `C=C[C@H]1CN2CCC1C[C@H]2[C@H](O)c1ccnc2ccc(OC)cc12` (stereo not given in full), the Potency entry in [1] is “inactive”. Also, the Potency was 141 nM (active) in experiment [2] (parasite line A); 141 nM (active) in experiment [2] (parasite line B); 178 nM (active) in the experiment on 3D7; 891 nM (active) in the experiment with AA1029; 1410 nM (active) in the experiment with AS120; 1120 nM (active) in the experiment with ATS189. Besides, the Potency was 1120 nM (active) in the experiment on C2A; 794 nM (active) with CP185; 708 nM (active) in the experiment with CP191; 1690 nM (active) in the experiment with CP192; 1070 nM (active) in the experiment on CP194; 1350 nM (active) in the experiment with CP211. The Potency with CP217 was 2820 nM (active); in the experiment on CP237, 1260 nM (active); with CP238, 1580 nM (active); with CP247 it was 1260 nM (active); in the experiment on CP252, 891 nM (active); in the experiment with CP286, 1000 nM (active). Also, the Potency in the experiment with Dd2 is 891 nM (active); in the experiment on P94_40 it was 1000 nM (active).

Source of the values: PubChem BioAssay (NCATS).
